Source: PMC5540273 (PLoS ONE, 2017)

Experiments:
Settings in all cases: concentration: 1 μM, replicates: in singlicate; n = 1
LOK = system: T1, LOK
T1 construct: gene STK10

LRRK2 = system: LRRK2
LTK = system: LTK
LYN = system: LYN
LZK = system: T2, LZK
T2 construct: gene MAP3K13

MAK = system: MAK
MAP3K15 = system: MAP3K15
MAP3K1 = system: MAP3K1
MAP3K2 = system: MAP3K2
MAP3K3 = system: MAP3K3
MAP3K4 = system: MAP3K4
MAP4K2 = system: MAP4K2
MAP4K3 = system: MAP4K3
MAP4K4 = system: MAP4K4
MAP4K5 = system: MAP4K5
MAPKAPK2 = system: MAPKAPK2
MAPKAPK5 = system: MAPKAPK5
MARK1 = system: MARK1
MARK2 = system: MARK2
MARK3 = system: MARK3
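Also: KINOMEscan kinase panel screen.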

| Compound | %Inh (LOK) [%] | %Inh (LRRK2) [%] | %Inh (LTK) [%] | %Inh (LYN) [%] | %Inh (LZK) [%] | %Inh (MAK) [%] | %Inh (MAP3K15) [%] | %Inh (MAP3K1) [%] | %Inh (MAP3K2) [%] | %Inh (MAP3K3) [%] | %Inh (MAP3K4) [%] | %Inh (MAP4K2) [%] | %Inh (MAP4K3) [%] | %Inh (MAP4K4) [%] | %Inh (MAP4K5) [%] | %Inh (MAPKAPK2) [%] | %Inh (MAPKAPK5) [%] | %Inh (MARK1) [%] | %Inh (MARK2) [%] | %Inh (MARK3) [%] |
| --- | --- | --- | --- | --- | --- | --- | --- | --- | --- | --- | --- | --- | --- | --- | --- | --- | --- | --- | --- | --- |
| COc1cc(Nc2ccnc3ccc(C(F)(F)F)cc23)cc(OC)c1OC [GW577382] | 18 | 27 | 0 | 25 | 30 | 12 | 3 | 4 | 0 | 0 | 7 | 1 | 0 | 15 | 4 | 0 | 0 | 8 | 0 | 0 |
| Cc1cccc(-c2nc(Nc3ccc4c(cnn4C)c3)c3ccccc3n2)n1 [GW876731] | 10 | 0 | 0 | 5 | 0 | 29 | 0 | 0 | 12 | 10 | 10 | 0 | 0 | 0 | 0 | 0 | 0 | 12 | 0 | 34 |
| Nc1n[nH]c2nnc(-c3ccccc3)c(-c3ccccc3)c12 [GW554060] | 0 | 41 | 0 | 100 | 3 | 26 | 0 | 25 | 3 | 0 | 0 | 0 | 0 | 0 | 0 | 22 | 0 | 0 | 0 | 0 |
| Nc1nc(N)c2nc(-c3ccccc3)[nH]c2n1 [SKF-12778] | 14 | 18 | 5 | 3 | 0 | 3 | 12 | 9 | 26 | 13 | 26 | 26 | 0 | 26 | 21 | 13 | 5 | 1 | 0 | 0 |
| Cc1nnc(-c2ccc3ncn(-c4ccc(S(C)=O)cc4)c3c2)o1 (stereo not shown) | 4 | 0 | 0 | 8 | 0 | 0 | 0 | 16 | 0 | 0 | 16 | 100 | 0 | 0 | 0 | 11 | 0 | 0 | 0 | 2 |
| COc1ccc(-c2coc3ccc(-c4nnc(SCc5cccc(C#N)c5)o4)cc23)cc1 | 4 | 0 | 0 | 0 | 9 | 36 | 0 | 7 | 24 | 12 | 11 | 0 | 13 | 13 | 12 | 0 | 18 | 20 | 18 | 10 |
| Cl.c1ccc(Cn2cnc3cc(Nc4ncnc5ccccc45)ccc32)cc1 [GW272142] | 0 | 0 | 0 | 0 | 22 | 0 | 0 | 5 | 0 | 0 | 0 | 0 | 0 | 0 | 0 | 15 | 0 | 0 | 0 | 0 |
| O=C(NCCNc1ccnc(Nc2ccc(F)cc2)n1)Nc1ccc2c(c1)OCO2 [GSK1379882] | 0 | 0 | 0 | 0 | 0 | 30 | 0 | 1 | 0 | 0 | 24 | 0 | 0 | 0 | 0 | 0 | 0 | 0 | 0 | 0 |
| Cc1ccc(-c2ccc3c(ccc4sc5c(c43)NC[C@@H](C)N=C5N(C)C)n2)cn1 | 0 | 0 | 0 | 0 | 0 | 17 | 0 | 0 | 0 | 0 | 0 | 0 | 0 | 0 | 0 | 0 | 0 | 0 | 5 | 0 |
| O=C(Nc1n[nH]c2nc(-c3ccccc3)c(Br)cc12)C1CC1 [SB-708998] | 0 | 29 | 4 | 3 | 0 | 12 | 3 | 0 | 7 | 4 | 0 | 1 | 0 | 17 | 13 | 0 | 0 | 0 | 0 | 0 |
| CC(C)(C)c1ccc(C(=O)Nc2cn3cc(-c4ccccc4)ccc3n2)cc1 | 0 | 0 | 0 | 0 | 0 | 11 | 22 | 0 | 0 | 2 | 7 | 0 | 33 | 5 | 0 | 12 | 0 | 0 | 19 | 0 |
| Cc1c(Cn2c(C)nn3c(=O)cc(N4CCO[C@H](C)C4)nc23)cccc1C(F)(F)F [GSK2373690] | 0 | 31 | 0 | 0 | 0 | 0 | 26 | 7 | 2 | 0 | 43 | 0 | 0 | 3 | 0 | 23 | 0 | 0 | 0 | 0 |
| CCCC(=O)Nc1n[nH]c2ncc(-c3cccc4ccccc34)cc12 [SB-642057] | 0 | 0 | 0 | 0 | 0 | 22 | 0 | 7 | 2 | 0 | 34 | 0 | 12 | 8 | 7 | 8 | 0 | 2 | 0 | 0 |
| COc1cc2nccc(Nc3ccc(OCc4ccc(NC(C)=O)cc4)cc3)c2cc1OC.Cl [GW440135] | 0 | 0 | 0 | 23 | 24 | 0 | 0 | 0 | 18 | 0 | 37 | 1 | 0 | 0 | 0 | 28 | 0 | 0 | 0 | 0 |
| CCS(=O)(=O)c1ccc(OC)c(Nc2ncc(-c3ccc(F)cc3)o2)c1.Cl [GW591947] | 0 | 0 | 0 | 0 | 0 | 80 | 0 | 0 | 0 | 0 | 22 | 0 | 0 | 5 | 0 | 1 | 0 | 0 | 0 | 0 |
| CCn1c(-c2ccoc2)nc2cnccc21 [SB-733887] | 0 | 0 | 1 | 4 | 0 | 18 | 0 | 14 | 3 | 0 | 0 | 0 | 0 | 11 | 5 | 16 | 0 | 0 | 0 | 3 |
| Nc1ncnc2c1ncn2-c1cccc2ccccc12 [SKF-97184] | 3 | 4 | 0 | 15 | 34 | 30 | 9 | 5 | 18 | 0 | 2 | 0 | 0 | 0 | 0 | 0 | 0 | 23 | 0 | 52 |
| Nc1nccc2scc(-c3ccc4c(c3)CCN4C(=O)Cc3ccccc3)c12 [GSK2576924] | 21 | 0 | 69 | 0 | 1 | 23 | 9 | 0 | 12 | 0 | 10 | 6 | 17 | 24 | 48 | 6 | 0 | 0 | 1 | 1 |
| COC(=O)c1c(-c2ccccc2)c2cc(Br)ccc2c(=O)n1Cc1ccc(S(C)(=O)=O)cc1 | 6 | 11 | 9 | 14 | 33 | 34 | 26 | 27 | 0 | 32 | 9 | 0 | 0 | 19 | 0 | 4 | 2 | 1 | 0 | 11 |
| CCC(=O)c1c(-c2ccccc2)c2cc(Cl)ccc2c(=O)n1Cc1cc(S(C)(=O)=O)n(CCC(C)(C)O)n1 | 16 | 6 | 6 | 18 | 13 | 2 | 43 | 3 | 21 | 37 | 14 | 0 | 0 | 0 | 18 | 23 | 20 | 0 | 15 | 18 |
